Source: PubChem
Shown are actives, neighbours in structure and some others; about 19% of the full set was active somewhere.
DT40 TDP1 CPT: growth inhibition of DT40 Tdp1-/-;hTDP1 cells with camptothecin (screen for TDP1 inhibitors); Potency, µM (highest dose often 46.2 µM), inactives show at the highest dose activity change, negative = growth inhibition, most hits filed as inhibitors; AID 686979; chicken DT40 Tdp1-/-;hTDP1 cells + 20 nM CPT, ATP luminescence, 48 h; hit rate 12% among 420,000; also: nearly all actives have a fitted effect of over 55% in size
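Chicken DT40 Tdp1-/- cells stably complemented with human TDP1 were seeded at 400 cells/well in medium containing 20 nM camptothecin, exposed to pin-transferred compounds, and grown at 37 °C for at least 48 hr. Viability was read as ATP luminescence.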
Gal4-VP16 FLuc: counter-screen for ROR gamma inhibitors: Gal4-VP16 reporter | hit rate 3.5% among 310,000 | Potency, µM (series often up to 53.6 µM), for the others: top-dose activity, negative = inhibition, most hits filed as inhibitors | Drosophila S2 Gal4-VP16 UAS-luciferase, luminescence, 20 h;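 also: Gal4-VP16 expression switched on by copper sulfate through the metallothionein promoter; nearly all actives have a fitted effect of over 50% in size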
DT40 TDP1 no CPT: qHTS for Inhibitors of human tyrosyl-DNA phosphodiesterase 1 (TDP1): qHTS in cells in absence of CPT | AID 686978, 2013 | hit rate 15% among 420,000 | DT40 Tdp1-/- hTDP1 cells, no CPT, ATP luminescence, 48 h | Potency, µM (doses to about 46.2 µM), inactives show top-dose activity change, negative = growth inhibition, actives largely listed as inhibitors; also: nearly all actives have a fitted effect of over 55% in size
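Camptothecin absent (DMSO only). Human TDP1-complemented DT40 knockout cells, 400 cells/well, 37 °C for minimum 48 hr; ATP measured via CellTiter-Glo, 30 min dark incubation, luminescence.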
RORg inh: blocks mouse ROR gamma transcriptional activity | Drosophila S2 Gal4-RORgamma UAS-luciferase reporter, 20 h | Potency, µM (titrated, usually from 53.6 µM), inactives show at the top dose activity change, negative = inhibition, usual class: inhibitors | hit rate 5.4% among 310,000; also: nearly all actives have a fitted effect of over 60% in size
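Luciferase reporter read in Schneider cells carrying Gal4-RORγ (mouse) and UAS-Photinus luciferase; cells given compound 1 h before 700 uM copper sulfate induction, then incubated 20 h at ambient temperature.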
TDP1 block: inhibitors of human tyrosyl-DNA phosphodiesterase TDP1 | recombinant TDP1, AlphaScreen DNA substrate cleavage | Potency, µM (highest dose often 130 µM), for the others: top-dose activity change, negative = inhibition, most hits filed as inhibitors | Q9NUW8 | hit rate 0.28% among 350,000; also: nearly all actives have a fitted effect of over 40% in size
Target sequence (Q9NUW8 whole entry, looked up): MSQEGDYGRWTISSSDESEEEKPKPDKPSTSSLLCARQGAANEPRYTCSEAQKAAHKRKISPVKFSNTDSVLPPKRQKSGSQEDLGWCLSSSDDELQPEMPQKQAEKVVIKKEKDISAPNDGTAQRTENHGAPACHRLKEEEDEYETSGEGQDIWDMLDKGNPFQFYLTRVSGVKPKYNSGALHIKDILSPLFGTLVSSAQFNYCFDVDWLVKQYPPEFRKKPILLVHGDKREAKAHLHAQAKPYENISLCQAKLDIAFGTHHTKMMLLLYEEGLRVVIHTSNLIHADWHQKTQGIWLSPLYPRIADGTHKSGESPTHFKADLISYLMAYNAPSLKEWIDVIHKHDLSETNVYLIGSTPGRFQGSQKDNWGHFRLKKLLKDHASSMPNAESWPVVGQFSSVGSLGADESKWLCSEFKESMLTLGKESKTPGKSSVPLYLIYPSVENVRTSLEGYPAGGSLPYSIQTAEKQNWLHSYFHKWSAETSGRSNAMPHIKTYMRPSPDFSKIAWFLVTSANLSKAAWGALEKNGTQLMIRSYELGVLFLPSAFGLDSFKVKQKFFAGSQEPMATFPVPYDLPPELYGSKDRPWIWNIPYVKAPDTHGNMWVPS
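AlphaScreen read-out: signal falls as enzyme removes the 3' tyrosine-FITC from a 5'-biotinylated DNA oligo (15 nM, 5 min, RT). Enzyme was E. coli-made recombinant Tdp1 at 1 nM, exposed to compound for 15 min beforehand; beads 10 ug/ml, 10 min.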
The depositor's hits bear a star; ? = inconclusive; nt = not tested or not shown; [ ] = dose if it differs, or a comment. Calls follow the shape of the dose curve; as a rule, active = well fitted curve in the direction sought with a large enough effect; inconclusive = small, poorly fitted or top-dose-only effect, or another doubt; inactive = no such curve, though single readings can be large; an effect the other way counts as inactive or inconclusive. % is scaled to controls: 0 for no effect and ±100 for the full control effect; potency is read from the fitted curve at half-maximal effect.

SMILES | DT40 TDP1 CPT | Gal4-VP16 FLuc | DT40 TDP1 no CPT | RORg inh | TDP1 block
Cc1cccc(-n2ncc3c(=O)[nH]c(SCC(=O)N4CC(=O)Nc5ccccc54)nc32)c1 | ? | nt | 16µM* | nt | -1%
Cc1nc2c(c(=O)n1Cc1ccccc1Cl)c1nc3ccccc3nc1n2Cc1ccco1 | nt | 3% | nt | 3% | -4%
Cc1cc(C)cc(C(=O)NC(CC(N)=O)c2ccc(N3CCC(Br)CC3)c([N+](=O)[O-])c2)c1 (centres undefined) | ? | 2% | ? | 12% | nt
N=C(N)Sc1nc(N2CCCCC2)nc(N2CCCCC2)n1 | 13% | 7% | 13% | 9% | 5%
Cc1ccccc1Nc1nc(N)nc(CSc2nc3ccccc3c(=O)n2CCCO)n1 | ? | 2% | 18µM* | -25%[10 µM] | 7%
CN(CC(=O)Nc1ccc(N2CCOCC2)cc1)C(=O)CSc1ccc(F)cc1 | -24% | nt | -24% | nt | nt
Cc1cc(C)nc(Nc2nc(-c3ccccc3)cs2)n1 | -10% | ? | ? | 4.5µM* | 4%
CC(=O)Nc1ccc(NC(=O)Nc2ccc(C)c(C)c2)cc1 | -5% | -12% | ? | -9% | 3%
O=C(N/N=C/c1cccs1)c1cccc(S(=O)(=O)Nc2ccc(Cl)cc2)c1 | ? | 5.6µM* | ? | 4µM* | -3%
COCCCNc1nc(N)c([N+](=O)[O-])c(Nc2cc(OC)ccc2OC)n1 | 0% | -6% | ? | -9% | 8%
CCOP(=O)(OCC)C(Nc1ccc(OC)cc1)c1ccco1 (centres undefined) | 0% | -2% | 3% | 17% | 2%
C/[N+]([O-])=C\c1coc2ccccc2c1=O | 7% | 10% | -15% | -11% | 4%
Cc1ccc(C(=O)C2CCN(CC(=O)N3CCN(c4ccc(F)cc4)CC3)CC2)cc1 | ? | -5%[10 µM] | 18µM* | 5% | 3%
CN(c1ccc(F)cc1)S(=O)(=O)c1ccc(Cl)c(C(=O)NCC2CCCO2)c1 (centres undefined) | ? | nt | ? | nt | 5%
CCn1ccc(-c2ccccc2)c(C#N)c1=O | 1% | -10% | 3% | 3% | -6%
CC(C)CCN(Cc1ccco1)C(=O)c1cc2c(Cl)nc3ccccc3c2s1 | ? | nt | 16µM* | nt | 3%
O=C(C[C@@H]1C/C=C\C[C@H](NC(=O)OCC2c3ccccc3-c3ccccc32)C(=O)OC[C@@H]2CCCN2C1=O)N[C@H](CO)Cc1ccccc1 | 7.3µM* | nt | 10µM* | nt | -11%
Cc1nc2ccc(C(=O)N3c4ccccc4CC3C)cc2s1 (centres undefined) | 23µM* | 2% | ? | 8% | 3%
CC(C)(C)C(=O)NC1CCN(S(=O)(=O)c2ccccc2F)CC1 | 8% | -9% | -1% | -7% | 0%
CC(NCC(=O)Nc1ccccc1C(=O)NC1CC1)c1ccc(Cl)cc1 (centres undefined) | ? | nt | 12µM* | nt | nt
Cn1cccc1CC(=O)NNC(=S)Nc1ccc(F)cc1 | 29% | -13% | -6% | -45% | 9%
Cc1nn(-c2ccc(N3CCCCC3)nn2)c(C)c1CCC(=O)Nc1ccc(F)cc1F | 16µM* | nt | 18µM* | nt | 7%
COc1ccc(N(Cc2cc3ccccc3[nH]c2=O)S(=O)(=O)c2ccc(OC)cc2)cc1 | ? | -2% | ? | -1% | 2%
CCOC(=O)c1ccc(S(=O)(=O)N2CCN(C(=O)CSc3nc4ccccc4o3)CC2)cc1 | 12µM* | 0% | 12µM* | -10% | 0%
Cc1cccc(C)c1NC(=O)CN1CCN(C(=O)CN2C(=O)NC3(CCCCC3C)C2=O)CC1 (centres undefined) | -20% | nt | -11% | nt | 1%
SMILES | DT40 TDP1 CPT | Gal4-VP16 FLuc | DT40 TDP1 no CPT | RORg inh | TDP1 block
FC(F)Oc1ccc(/C=N/NC(=S)Nc2cc(C(F)(F)F)ccc2Cl)cc1 | ? | 5.6µM* | ? | 1.3µM* | 3%
COc1ccc(OC)c(Nc2nc(NCCO)c3ccccc3n2)c1 | ? | -3% | 16µM* | ? | nt
Oc1ccc(Br)cc1CNc1cccc2cccnc12 | ? | -21% | 26µM* | -28% | nt
CCN1CCCC(OC(=O)c2cc(-c3ccc(C)cc3)nc3ccccc23)C1 (centres undefined) | ? | -9% | 16µM* | ? | 8%
CC(C)c1onc(C(=O)NCc2ccccc2)c1[N+](=O)[O-] | 16µM* | -5% | 21µM* | -16% | 0%
O=C(Nc1ccc2c(c1)ncn2-c1ccccc1)c1ccco1 | -13% | 3%[0.365 µM] | -22% | ? | 5%
CCOc1cccc2sc(Nc3nc4ccc(NC(C)=O)cc4s3)nc12 | 18µM* | 4µM* | ? | 3.5µM* | -3%
Cc1ccc(-c2nc(C=Nc3cccc(C)c3)c(O)o2)cc1 | -18% | -11% | -10% | 21% | 1%
CCN(CC)CCOc1c(Br)ccc2c1sc1nc3n(c(=O)c12)CCC3 | ? | -12% | 21µM* | -1% | nt
O=C(NCc1ccccc1Cl)c1ccc(CS(=O)(=O)c2ccc(Br)cc2)o1 | 23µM* | nt | 13µM* | nt | 2%
Cc1ccc(S(=O)(=O)Nc2ccc3c(c2)C(=O)N([C@H](C)CO)C[C@H](C)[C@@H](CN(C)C(=O)Nc2ccc(C(F)(F)F)cc2)O3)cc1 | ? | nt | ? | nt | 1%
CCOc1ccc2c(c1)C(N(CCN1CCOCC1)C(=S)Nc1ccccc1OC)CC(C)(C)O2 (centres undefined) | -29% | ? | ? | 16µM* | 8%
O=C(Nc1ccc(Cl)cc1)c1cc(S(=O)(=O)N2CCc3ccccc32)ccc1F | 18µM* | nt | 18µM* | nt | 9%
COc1ccc(C2(c3ccc(OC)cc3)NC(=O)N(CC(=O)Nc3ccc(C(=O)N(C)C)cc3)C2=O)cc1 | -27% | 2% | -8% | -6% | 3%
CCOC(=O)c1sc(-c2ccc(C)cc2)c(C#N)c1C | 5% | 5% | 5% | 16% | -1%
CCCOc1cccc(C(=O)NCCCNC(=O)c2ccccn2)c1 | -7% | nt | -5% | nt | 0%
CCOc1ccccc1N(C)C(=O)c1cc2c(=O)n(CC)c3ccccc3c2s1 | 21µM* | -1% | 21µM* | 29% | nt
COc1ccc(-n2c(=S)[nH]c3cc(C(=O)Nc4cc(C(N)=O)ccc4OC)ccc3c2=O)c(OC)c1 | 5% | -3% | -24% | -56% | 0%
NC(=O)c1ccc(N2CCN(c3ccc(O)cc3)CC2)c([N+](=O)[O-])c1 | ? | 0% | 16µM* | 0% | 5%
Cc1cc2c(n1-c1ccc(C(=O)NCc3ccc(OC(C)C)cc3)cc1)CCCC2 | 26µM* | nt | 16µM* | nt | 5%
CCOc1ccccc1NC(=O)C1Cc2ccccc2CN1S(C)(=O)=O (centres undefined) | 0% | 1% | -17% | 0% | 0%
